High-throughput results: PubChem BioAssay, National Center for Advancing Translational Sciences (NCATS)
Sampled rows, rich in hits. Any-hit rate of the full collection: about 3.3%.
LmPK inhibitor: inhibitors of Leishmania mexicana pyruvate kinase. AID 1721. purified LmPK, Kinase-Glo ATP luminescence, 1 h. Q27686. Potency, µM (titrated, usually from 57.5 µM), inactives show at the top dose activity change, negative = inhibition, actives largely listed as inhibitors. hit rate 0.37% among 290,000
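Screened at intermediate enzyme activity to detect both inhibitors and activators: LmPK at 0.1 nM, with a 0.5 nM enzyme column as activation reference. PEP 0.5 mM, ADP 0.1 mM; ATP detected by luminescence after 1 h.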
RE007 growth inh: less growth of the S. pombe RE007 Vpr strain; Potency, µM (doses to about 92.2 µM), without a hit: top-dose activity change, negative = less growth, usual class: inhibitors; S. pombe RE007 Vpr strain, BacTiter-Glo ATP luminescence, 24 h; hit rate 0.21% among 360,000; active = well fitted falling curve with a large enough effect; inconclusive = small, poorly fitted or top-dose-only effect; inactive = no such curve, though single readings can be large or run the other way; also: nearly all actives have a fitted effect of over 50% in size
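Fission yeast RE007 carrying one integrated HIV-1 vpr copy, seeded at OD 0.01 in PMG+AL medium with 23 nL pinned compound. Grown 24 h at 30 degrees; viability read by BacTiter-Glo luminescence after 5 min.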
Sm TGR block: blocks Schistosoma mansoni thioredoxin glutathione reductase; purified TGR, DTNB reduction, TNB absorbance 405 nm; Potency, µM (highest dose often 114 µM), for inactives: at the top dose activity change, negative = inhibition, most hits filed as inhibitors; hit rate 3% among 360,000; AID 485364; also: nearly all actives have a fitted effect of over 60% in size
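First, TGR (20 nM dispensed) and NADPH were mixed with compound. Second, a 15 min room-temperature incubation followed. Third, further NADPH and then DTNB were added to start the reaction. Finally, TNB absorbance was monitored kinetically.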
Giardia FBPA inh: blocks Giardia fructose-bisphosphate aldolase activity. A8B2U2. purified Giardia FBPA. Potency, µM (doses to about 59.6 µM), for the others: at the top dose activity, negative = inhibition, usual class: inhibitors. hit rate 0.71% among 290,000. AID 2451; also: nearly all actives have a fitted effect of over 55% in size
Target sequence (A8B2U2 whole entry, looked up): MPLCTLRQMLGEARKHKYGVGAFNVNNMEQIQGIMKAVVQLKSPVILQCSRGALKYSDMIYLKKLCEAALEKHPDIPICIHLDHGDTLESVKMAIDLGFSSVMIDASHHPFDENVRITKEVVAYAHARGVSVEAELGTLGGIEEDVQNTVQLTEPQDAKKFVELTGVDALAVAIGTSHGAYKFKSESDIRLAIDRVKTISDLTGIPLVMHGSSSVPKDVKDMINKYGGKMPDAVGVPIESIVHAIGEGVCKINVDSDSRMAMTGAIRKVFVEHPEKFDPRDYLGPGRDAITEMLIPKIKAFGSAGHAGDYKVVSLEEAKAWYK
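Giardia FBPA (40 nM reagent) was preincubated 10 min at RT with compound (up to 57.5 uM final), then substrate plus GAPDH/TPI/NAD/arsenate coupling system with diaphorase/resazurin was added; resorufin fluorescence (525/598 nm) was read after 20 min.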
Tb PYK inh: blocks Trypanosoma brucei pyruvate kinase; Q57TT1; Potency, µM (titrated, usually from 76.8 µM), without a hit: at the top dose activity, negative = inhibition, actives largely listed as inhibitors; AID 624173; TbPYK enzyme, Kinase-Glo Plus ATP luminescence, 45 min; hit rate 0.12% among 410,000; also: nearly all actives have a fitted effect of over 50% in size
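Readout: single end-point luminescence (Kinase-Glo Plus, 10 min). Reaction conditions were TbPYK/substrate plus 130 uM ADP, 45 min at RT, pH 7.2 TEA buffer. No-enzyme wells served as controls, and data were normalized before concentration-response fitting.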
An asterisk follows results filed as active; ? = inconclusive; . = no result shown; [ ] = remark or other dose. Unless noted, calls follow the shape of the dose curve; as a rule, active = well fitted curve in the direction sought with a large enough effect; inconclusive = small, poorly fitted or top-dose-only effect, or another doubt; inactive = no such curve, though single readings can be large; an effect the other way counts as inactive or inconclusive. % is scaled to controls: 0 for no effect and ±100 for the full control effect; potency is read from the fitted curve at half-maximal effect.

SMILES	LmPK inhibitor	RE007 growth inh	Sm TGR block	Giardia FBPA inh	Tb PYK inh
COc1ccc(C(C)=O)c(Oc2nc(CN3CCOCC3)nc3scc(-c4cccs4)c23)c1	6%	-2%	-16%	6%	11%
N[C@@H](Cc1ccc(N(CCCl)CCCl)cc1)C(=O)O	.	6%[18.4 µM]	14µM*	.	3%
Nc1c(C(=O)NCc2ccco2)c2nc3ccccc3nc2n1CCc1ccccc1	4%	-8%	20µM*	?	1%
Cn1c(N)c(C(=O)COC(=O)c2cc(-c3ccco3)nc3ccccc23)c(=O)n(Cc2ccccc2)c1=O	3%	.	8.9µM*	-8%	.
Cc1ccc(S(=O)(=O)C(CNC(=O)C(=O)NCc2ccc(Cl)cc2)c2cccs2)cc1 (stereo unspecified)	.	.	22µM*	.	1%
CC/C=C\[C@H](O)[C@H](O)C1=C(C)C(=O)[C@]2(O1)C(=O)N[C@@](OC)(C(=O)c1ccccc1)C2O (stereo partly specified)	6%	-5%	40µM*	-11%	-7%
COc1ccc(OC)c(NC(=O)C2CCCCC2C(=O)O)c1 (stereo unspecified)	2%	-10%	-26%	-8%	-4%
CC1CN(c2ccc([N+](=O)[O-])cc2F)CCN1C(=O)c1ccco1 (stereo unspecified)	-2%	?	-4%	1%	9%
Cc1ccc(C)n1-c1ccc(C(=O)N/N=C/c2ccncc2)cc1	5%	?	25µM*	-2%	0%
C/C(=N\NC(=O)c1ccc(CSc2nc(C)cc(C)n2)cc1)c1ccco1	3%	4%	45µM*	-12%	-1%
CCOc1ccc(/C=N/NC(=O)c2[nH]ncc2Br)c(O)c1	7.9µM*	?	.	12%	?
Cc1cc(NC(=O)CSCC(=O)Nc2ccc(Cl)c(C(F)(F)F)c2)no1	.	3%	-4%	.	9%
O=S1(=O)c2ccccc2C(CCO)N1Cc1ccccc1 (stereo unspecified)	0%	9%	28µM*	-21%	1%
O=C(CNC(=O)c1ccco1)OCc1cccc(Cl)c1	-1%	24%	45µM*	4%	-5%
COc1ccc(NC(=O)c2ccc(S(=O)(=O)N3CC(C)CC(C)C3)cc2)cc1S(N)(=O)=O (stereo unspecified)	.	2%	4%	.	5%
CCOC(=O)c1ccccc1NC(=O)C1CC(=O)N(C(C)(C)C)C1 (stereo unspecified)	11%	0%	-14%	-2%	-1%
CC(NC(=O)c1cccnc1)C(=O)O (stereo unspecified)	-5%	-14%	10%	4%	0%
CCn1c(SCC(=O)c2ccccc2)nc2sc3c(c2c1=O)CCN(C)C3	-1%	-9%	18µM*	-1%	0%
COc1ccc(-c2cc(C(=O)N3CCCCC3)c3ccccc3n2)cc1OC	7%	19%	1%	8%	4%
O=S(=O)(NCC(c1cccs1)S(=O)(=O)c1ccccc1)c1ccc(F)c(C(F)(F)F)c1 (stereo unspecified)	.	.	?	.	0%
COc1cc(O)c(C(=O)c2ccccc2)cc1S(=O)(=O)O	.	.	.	6%	3%
O=C(CC(c1ccco1)C1CCCCC1=O)c1ccco1 (stereo unspecified)	4%	12%	50µM*	-8%	-14%
CC(C)C(NC(=O)/C(=C\c1ccco1)NC(=O)c1ccco1)C(=O)O (stereo unspecified)	22%	-3%	?	-13%	-9%
Cc1oc(-c2ccc(Cl)cc2)cc1-c1nn2c(-c3ccoc3C)nnc2s1	3%	?	22µM*	?	-6%
CCc1ccc(N2C(=O)CC(N3CCC(C(=O)OC)CC3)C2=O)cc1 (stereo unspecified)	-4%	10µM*	56µM*	3%	1%
SMILES	LmPK inhibitor	RE007 growth inh	Sm TGR block	Giardia FBPA inh	Tb PYK inh
CS(=O)(=O)N(CC(=O)NCc1ccco1)Cc1ccc(Cl)cc1	13%	-19%	11µM*	-2%	-13%
O=C(C1CC1)N1CCc2cc(Br)cc(S(=O)(=O)N3CCN(c4ccccn4)CC3)c21	2%	-2%	2%	24%	2%
Oc1c(Br)cc(Cl)cc1C=Nc1ccccc1Br	-4%	-12%	22µM*	-21%	-1%
NC(=O)CC[C@H](NC(=O)c1ccc(F)cc1)C(=O)OCC(=O)Nc1c(F)c(F)c(F)c(F)c1F	-2%	34%	-10%	7%	0%
Cc1ccc(S(=O)(=O)Cc2ccc(C(=O)N3CCN(Cc4ccccc4)CC3)o2)cc1	2%	.	35µM*	11%	.
CCOc1ccc(-c2cc(C(=O)N3CCN(c4cccc(C(F)(F)F)c4)CC3)c3ccccc3n2)cc1	.	.	7%	.	7%
CCC(NC(=O)Nc1nnc(C(F)(F)F)s1)(C(F)(F)F)C(F)(F)F	0%	-13%	-19%	-11%	-3%
O=C(NC(N1CCOCC1)C(Cl)(Cl)Cl)c1ccco1 (stereo unspecified)	4%	-7%	5%	-3%	7%
Cc1cccc(NC(=O)C2C3C=CC(O3)C2C(=O)O)c1 (stereo unspecified)	2%	.	11µM*	-4%	.
O=S1(=O)CCN(Cc2ccc(Cl)c(Cl)c2)CC1	0%	-1%	15%	1%	2%
Cc1cccc(N(CC(=O)NCc2ccccc2)C(=O)Cn2nnc(-c3ccc(C)o3)n2)c1	0%	9%	-14%	1%	-12%
COc1ccc(S(=O)(=O)Cc2ccc(C(=O)N3CCN(Cc4ccccc4)CC3)o2)cc1	-2%	6%	?	-1%	-1%
COc1ccc(CNC(=O)[C@H](Cc2ccccc2)NC(=O)C2CCN(C(=O)[C@H](C)N)CC2)cc1	-9%	-2%	-35%	-20%	-11%
O=C(CCC1N=C2c3ccccc3N=C(SCc3ccc(Cl)cc3)N2C1=O)NCc1ccco1 (stereo unspecified)	3%	12%	?	2%	3%
CN(C)c1c(-c2ccccc2)cc(-c2ccccc2)[nH]c1=O	2%	.	16µM*	-9%	.
O=C(NCc1ccco1)/C(=C/c1ccco1)NC(=O)c1ccc(Br)o1	4%	-6%	40µM*	-21%	4%
COc1ccc(NC2CC(=O)N(c3cc([N+](=O)[O-])ccc3C)C2=O)cc1 (stereo unspecified)	-3%	12%	40µM*	0%	1%
C/C(Cn1nnc([N+](=O)[O-])n1)=N\NC(=O)c1ccccc1O	4%	-13%	?	18µM*	-7%
O=c1cc(-c2ccccc2Cl)oc2c([N+](=O)[O-])ccc(O)c12	.	.	.	-1%[89.2 µM]	.
COCCCn1c(N)c(C(=O)Nc2ccccc2)c2nc3ccccc3nc21	3%	1%	14%	-13%	9%
O=S(=O)(c1ccccc1)c1ncc(C(F)(F)F)cc1Cl	-4%	-7%	4µM*	-3%	3%
C/C=C(\C)C(=O)N[C@@H](C)CN1C2=NC[C@H](C(C)C)N2C[C@H]1Cc1ccc(OC)cc1	2%	-13%	5.6µM*	-2%	0%
COc1ccc(NC(=O)CSc2oc(-c3ccco3)nc2S(=O)(=O)c2ccc(C)cc2)c(OC)c1	.	.	?	.	0%
Cn1cccc1/C=N/N1CCN(Cc2ccccc2Cl)CC1	1%	-10%	50µM*	-19%	-42%
